Experimental data taken from PubChem BioAssay (NCI).
This is part of a sample that, as a whole, favours compounds with a hit. Of some 83,000 tested, about 20% had one in any assay.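 In brief: 96-well plates, 48 h treatment, single concentration, percent growth endpoint.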 Active and inactive are the calls of the source. Rule for the calls: active = growth percent below 10; inactive = the rest.

How the values were obtained:
Assay in all cases: NCI-60 one-dose screen, 48 h (100 = growth as untreated, 0 = no growth, -100 = all killed)
Conditions in all cases: 10 µM unless noted
DU-145 prostate = system: DU-145 prostate
K-562 leukemia = system: K-562 leukemia
MALME-3M melanoma = system: MALME-3M melanoma
MDA-MB-231 breast = system: MDA-MB-231 breast
RXF 393 renal = system: RXF 393 renal
SF-268 CNS = system: SF-268 CNS
SF-295 CNS = system: SF-295 CNS
SF-539 CNS = system: SF-539 CNS
UACC-257 melanoma = system: UACC-257 melanoma
M14 melanoma = system: M14 melanoma

Measured: growth

CCOC(=O)n1cnc2c(Cl)ncnc21
inactive: DU-145 prostate 106% | K-562 leukemia 106% | MALME-3M melanoma 113% | MDA-MB-231 breast 101% | RXF 393 renal 104% | SF-268 CNS 111% | SF-295 CNS 101% | SF-539 CNS 93.6% | UACC-257 melanoma 86.4% | M14 melanoma 101%

O=C(C[n+]1ccccc1Cl)c1ccc2c(c1)CCCC2
inactive: DU-145 prostate 97.1% | K-562 leukemia 82.9% | MALME-3M melanoma 81.8% | MDA-MB-231 breast 99.7% | RXF 393 renal 95.8% | SF-268 CNS 99.5% | SF-295 CNS 99.4% | SF-539 CNS 97.6% | UACC-257 melanoma 101% | M14 melanoma 86.2%

CS(=O)(=O)OCC(COS(C)(=O)=O)C(c1ccccc1)c1ccccc1
inactive: DU-145 prostate 129% | K-562 leukemia 101% | MALME-3M melanoma 99.7% | MDA-MB-231 breast 96.5% | RXF 393 renal 97.4% | SF-268 CNS 109% | SF-295 CNS 97.2% | SF-539 CNS 118% | UACC-257 melanoma 111% | M14 melanoma 106%

COc1cc(/C=C/C(=O)c2c(C)[n+]([O-])c3ccccc3[n+]2[O-])ccc1O
inactive: DU-145 prostate 101% | K-562 leukemia 85.2% | MALME-3M melanoma 103% | MDA-MB-231 breast 81.5% | RXF 393 renal 111% | SF-268 CNS 95.5% | SF-295 CNS 89.3% | SF-539 CNS 100% | UACC-257 melanoma 98.9% | M14 melanoma 103%

Oc1ccc(Cl)cc1Sc1cc(Cl)ccc1O
inactive: DU-145 prostate 98.9% | K-562 leukemia 93.3% | MALME-3M melanoma 86.2% | MDA-MB-231 breast 96.4% | RXF 393 renal 62% | SF-268 CNS 87.8% | SF-295 CNS 108% | SF-539 CNS 97.6% | UACC-257 melanoma 94.7% | M14 melanoma 95.8%

CCCCC(=O)Nc1nc2ccc(SCCC)cc2s1
inactive: DU-145 prostate 67.4% | K-562 leukemia 16.5% | MALME-3M melanoma 50% | MDA-MB-231 breast 51.9% | RXF 393 renal 45.9% | SF-268 CNS 61.6% | SF-295 CNS 45.1% | SF-539 CNS 50.5% | UACC-257 melanoma 66.8% | M14 melanoma 37.3%

CC(/C=C/C=C(\C)[C@H](O)[C@H](C)C(=O)O[C@H]1C[C@H](C)C=C2C=C[C@@]3(C)O[C@@H](O)CC(=O)[C@]3(C)[C@H]21)=C\C=C\C(=O)O
active: DU-145 prostate 4.82% | K-562 leukemia 5.89% | MALME-3M melanoma -57% | RXF 393 renal -49.5% | SF-268 CNS 7.59% | SF-295 CNS 2.34% | SF-539 CNS -15.9% | UACC-257 melanoma 2.06% | M14 melanoma -51.3%
inactive: MDA-MB-231 breast 19.8%

CCCC(=O)Oc1ccc(/C(=C(\C)c2ccc(OC)cc2)c2ccc(OCCN3CCCCC3)cc2)cc1
inactive: DU-145 prostate 87.1% | K-562 leukemia 21.9% | MALME-3M melanoma 61.9% | MDA-MB-231 breast 109% | RXF 393 renal 66.2% | SF-268 CNS 83.1% | SF-295 CNS 61.5% | SF-539 CNS 65.5% | UACC-257 melanoma 68.5% | M14 melanoma 33.8%

CC(C)CNCC(=O)Nc1ccc(Cc2ccc(NC(=O)CNCC(C)C)cc2)cc1
active: K-562 leukemia -27.7% | MALME-3M melanoma -23% | MDA-MB-231 breast -0.499%
inactive: DU-145 prostate 58.3% | RXF 393 renal 46.7% | SF-268 CNS 59.7% | SF-295 CNS 78.5% | SF-539 CNS 77.8% | UACC-257 melanoma 62.6% | M14 melanoma 38.6%

CCN(CC)CCC(C(=O)O)(c1ccccc1)c1ccccc1
inactive: DU-145 prostate 107% | K-562 leukemia 102% | MALME-3M melanoma 89.7% | MDA-MB-231 breast 99.4% | RXF 393 renal 118% | SF-268 CNS 93.9% | SF-295 CNS 97% | SF-539 CNS 93.9% | UACC-257 melanoma 113% | M14 melanoma 97%

CC(C)C1(C(C)C)NC(=O)NC1=O
inactive: DU-145 prostate 93.7% | K-562 leukemia 108% | MALME-3M melanoma 163% | MDA-MB-231 breast 109% | RXF 393 renal 107% | SF-268 CNS 94% | SF-295 CNS 99.4% | SF-539 CNS 91.6% | UACC-257 melanoma 106% | M14 melanoma 110%

COc1cc(/C=C/C(=O)c2ccc(Oc3ncnc4ccccc34)cc2)cc(OC)c1OC
inactive: DU-145 prostate 21.4% | K-562 leukemia 12.1% | MALME-3M melanoma 98.9% | MDA-MB-231 breast 86.5% | RXF 393 renal 84.3% | SF-268 CNS 81.1% | SF-295 CNS 86.7% | SF-539 CNS 63.6% | UACC-257 melanoma 93.3% | M14 melanoma 73.8%

COc1cccc(-c2nc3sccn3c2-c2ccnc(NCCNC(=O)Nc3cccc(C(F)(F)F)c3)n2)c1
active: RXF 393 renal 6.3%
inactive: DU-145 prostate 79.8% | K-562 leukemia 39.9% | MALME-3M melanoma 85.1% | MDA-MB-231 breast 43.7% | SF-268 CNS 62.3% | SF-295 CNS 37.7% | SF-539 CNS 77.9% | UACC-257 melanoma 69.5% | M14 melanoma 39.2%

O=C(Nc1ccc(-n2ccc3c(NC(=O)c4ccccc4)ncnc32)cc1)c1ccc(Cl)c(C(F)(F)F)c1
active: K-562 leukemia 7.82% | M14 melanoma 9.79%
inactive: DU-145 prostate 23.1% | MALME-3M melanoma 26.9% | MDA-MB-231 breast 12.2% | RXF 393 renal 19% | SF-268 CNS 18.7% | SF-295 CNS 11.7% | SF-539 CNS 31.9% | UACC-257 melanoma 46%

COc1ccc(OC)c(NCC(=O)n2nc(/C=C\c3ccc(O)c(OC)c3)cc2/C=C\c2ccc(O)c(OC)c2)c1
active: K-562 leukemia 4.4% | RXF 393 renal -49.5% | SF-539 CNS 0.158%
inactive: DU-145 prostate 22.9% | MALME-3M melanoma 23.3% | MDA-MB-231 breast 15.7% | SF-268 CNS 23.1% | SF-295 CNS 24% | UACC-257 melanoma 30.2% | M14 melanoma 16.5%

Clc1ccc2c(c1)nnn1c3ncccc3c(Br)c21
inactive: DU-145 prostate 90.9% | K-562 leukemia 81.8% | MALME-3M melanoma 81.8% | MDA-MB-231 breast 63.9% | RXF 393 renal 41.5% | SF-268 CNS 60.9% | SF-295 CNS 61.9% | SF-539 CNS 61.9% | UACC-257 melanoma 101% | M14 melanoma 97.7%

COc1ccc2c(-c3ccc(F)cc3)c(C#N)c(=NC(C)=O)oc2c1
active: K-562 leukemia 8%
inactive: DU-145 prostate 49.6% | MALME-3M melanoma 53.7% | MDA-MB-231 breast 54.7% | RXF 393 renal 36% | SF-268 CNS 52.7% | SF-295 CNS 37.9% | SF-539 CNS 28.4% | UACC-257 melanoma 72% | M14 melanoma 19.8%

COC(OC)C1(c2ccccc2)NC(=O)NC1=O (stereo not given)
inactive: DU-145 prostate 120% | K-562 leukemia 112% | MALME-3M melanoma 112% | MDA-MB-231 breast 112% | RXF 393 renal 116% | SF-268 CNS 119% | SF-295 CNS 121% | SF-539 CNS 114% | UACC-257 melanoma 104% | M14 melanoma 108%

C#CCn1c(-c2cc(OC)c(OC)cc2Br)nc(-c2ccccc2)c1-c1ccccc1
inactive: DU-145 prostate 63.9% | K-562 leukemia 15.1% | MALME-3M melanoma 29.3% | MDA-MB-231 breast 45.7% | RXF 393 renal 41.3% | SF-268 CNS 70% | SF-295 CNS 21.6% | SF-539 CNS 62.7% | UACC-257 melanoma 59.2% | M14 melanoma 16.1%

CCC1S/C(=N\N=C(/C)c2ccco2)N(c2ccccc2)C1=O (stereo not given)
inactive: DU-145 prostate 123% | K-562 leukemia 120% | MALME-3M melanoma 79.6% | MDA-MB-231 breast 118% | RXF 393 renal 103% | SF-268 CNS 100% | SF-295 CNS 123% | SF-539 CNS 107% | UACC-257 melanoma 109% | M14 melanoma 138%

CN1C(=O)C2(NN=C(c3cccc4ccccc34)S2)c2ccccc21 (stereo not given)
inactive: DU-145 prostate 50.3% | K-562 leukemia 11.8% | MALME-3M melanoma 63.5% | MDA-MB-231 breast 46% | RXF 393 renal 79% | SF-268 CNS 37.6% | SF-295 CNS 29.7% | SF-539 CNS 49.1% | UACC-257 melanoma 50.6% | M14 melanoma 17.3%

Cc1ccc[n+](CC(=O)c2cccc3ccccc23)c1
inactive: DU-145 prostate 115% | K-562 leukemia 102% | MALME-3M melanoma 97.3% | MDA-MB-231 breast 130% | RXF 393 renal 105% | SF-268 CNS 103% | SF-295 CNS 97.1% | SF-539 CNS 93.2% | UACC-257 melanoma 112% | M14 melanoma 98.3%

O=c1c2ccccc2sc2c(NCCN3CCOCC3)nc3ccccc3c12
inactive: DU-145 prostate 56% | MALME-3M melanoma 52.2% | MDA-MB-231 breast 28.9% | RXF 393 renal 11.8% | SF-268 CNS 66.9% | SF-539 CNS 47.3% | UACC-257 melanoma 79.8%
active: K-562 leukemia -11.7% | SF-295 CNS -7.24% | M14 melanoma 5.59%

CNC(=O)NN
inactive: DU-145 prostate 103% | K-562 leukemia 109% | MALME-3M melanoma 93.7% | MDA-MB-231 breast 108% | RXF 393 renal 108% | SF-268 CNS 111% | SF-295 CNS 99.6% | SF-539 CNS 97% | UACC-257 melanoma 100% | M14 melanoma 98.1%

COc1ccc(-c2[nH]c3ccccc3c2/C=C(\C#N)S(=O)(=O)c2ccccc2)cc1
active: RXF 393 renal -12.2% | SF-295 CNS -11.5% | SF-539 CNS -30.7%
inactive: DU-145 prostate 12.3% | K-562 leukemia 33.8% | MALME-3M melanoma 73.6% | MDA-MB-231 breast 31.5% | SF-268 CNS 45.1% | UACC-257 melanoma 73.2% | M14 melanoma 20.2%

Cc1cn(C2CC(N=[N+]=[N-])C(COP(=O)(O)OP(=O)(O)OP(=O)(O)O)O2)c(=O)[nH]c1=O (stereo not given)
inactive: DU-145 prostate 114% | K-562 leukemia 83.5% | MALME-3M melanoma 87.9% | MDA-MB-231 breast 118% | RXF 393 renal 127% | SF-268 CNS 103% | SF-295 CNS 80.7% | SF-539 CNS 114% | UACC-257 melanoma 108% | M14 melanoma 57.7%

COc1cc(Cn2cc3c(c2)-c2onc(CO)c2CC3)cc(OC)c1OC
inactive: DU-145 prostate 103% | K-562 leukemia 78.5% | MALME-3M melanoma 79.7% | MDA-MB-231 breast 103% | RXF 393 renal 95.8% | SF-268 CNS 96% | SF-295 CNS 92.1% | SF-539 CNS 96.8% | UACC-257 melanoma 93.2% | M14 melanoma 85.8%
